Assay results reported in the supplement of paper PMC11634586.
Structures can show the parent of a compound that is named as a salt.

These compounds were tested on NCI-H1688 (assay: inhibition of cell viability relative to untreated control (fraction); higher = stronger growth inhibition, active = 0.5 or more). Details: 30 µM; 24 h.
Protocol: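 Natural product library (TargetMol, 640 compounds) screened on NCI-H1688 SCLC cells at 30 µM for 24 h; viability by CCK-8 absorbance at 450 nm, normalised to untreated control and expressed as inhibition rate (fraction). Compounds with >50% reduction in viability were selected as hits.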

**Q.** How did the “inhibition of cell viability” value turn out when `COc1ccc2c(c1OC)CN1CCc3cc4c(cc3C1C2)OCO4` (stereo not given) [Tetrahydroberberine THB] was run?
**A.** The value was 0.0966 (inactive).

**Q.** Which “inhibition of cell viability” value does the source give for `C=C(C)[C@H]1Cc2c(ccc3c2O[C@@H]2COc4cc(OC)c(OC)cc4[C@@H]2C3=O)O1` [Rotenone] here?
**A.** The value was 0.823 (active).

**Q.** For `COC1=C[C@@H]2[C@@H]3Cc4ccc(OC)c(O)c4[C@]2(CCN3C)CC1=O` [Sinomenine], which “inhibition of cell viability” value is on record?
**A.** The value was -0.13 (inactive).

**Q.** Which “inhibition of cell viability” value does the source give for `O=c1ccc2ccc3occc3c2o1` [Isopsoralen] here?
**A.** The value was -0.0131 (inactive).

**Q.** `CCC1=C[C@H]2CN3CCc4c([nH]c5ccccc45)[C@](C(=O)OC)(C2)[C@H]13` [Catharanthine] was tested. Which “inhibition of cell viability” value did it give?
**A.** The value was 0.0372 (inactive).

**Q.** For `C[C@]12CCC(=O)C=C1CC[C@@H]1[C@@H]2CC[C@@]2(C)[C@H]1CC[C@]2(C)O` [17-Methyltestosterone], which “inhibition of cell viability” value is on record?
**A.** Its value is 0.403 (inactive).

**Q.** How did the “inhibition of cell viability” value turn out when `CC[C@H]1CN2CC[C@H]1C[C@@H]2[C@@H](O)c1ccnc2ccc(OC)cc12` [Hydroquinidine] was run?
**A.** The value was -0.0507 (inactive).

**Q.** For `CCC(=O)O[C@H]1CC[C@H]2[C@@H]3CC[C@H]4CC(=O)[C@H](C)C[C@]4(C)[C@H]3CC[C@]12C` [Drostanolone Propionate], which “inhibition of cell viability” value is on record?
**A.** Its value is 0.313 (inactive).

**Q.** Which “inhibition of cell viability” value does the source give for `COc1cc(C2OCC3C(c4cc(OC)c(O[C@@H]5O[C@H](CO)[C@@H](O)[C@H](O)[C@H]5O)c(OC)c4)OCC23)cc(OC)c1O[C@H]1O[C@@H](CO)[C@H](O)[C@@H](O)[C@@H]1O` (stereo not given in full) [Eleutheroside E] here?
**A.** The value was 0.231 (inactive).

**Q.** Which “inhibition of cell viability” value does the source give for `CN1[C@@H]2C[C@@H](OC(=O)[C@H](CO)c3ccccc3)C[C@H]1[C@@H]1O[C@@H]12` [Scopolamine HBr trihydrate] here?
**A.** The value was 0.0269 (inactive).

**Q.** Which “inhibition of cell viability” value does the source give for `COC1=C[C@]23CCCN2CCc2cc4c(cc2[C@@H]3[C@@H]1O)OCO4` [Cephalotaxine] here?
**A.** The value was 0.394 (inactive).

**Q.** For `Cc1c2ccncc2c(C)c2c1[nH]c1ccccc12` [Ellipticine], which “inhibition of cell viability” value is on record?
**A.** Its value is 0.996 (active).

**Q.** How did the “inhibition of cell viability” value turn out when `COc1ccc2c(c1O)-c1c(OC)c(OC)cc3c1[C@H](C2)N(C)CC3` [S-Isocorydine(+)] was run?
**A.** The value was 0.0897 (inactive).

**Q.** `C[C@H]1CC(=O)C[C@@H]2CC[C@H]3[C@@H]4CC[C@H](O)[C@@]4(C)CC[C@@H]3[C@]21C` [Mesterolone] was tested. Which “inhibition of cell viability” value did it give?
**A.** The value was 0.237 (inactive).

**Q.** For `CC(C)=CCC[C@](C)(O)[C@H]1CC[C@]2(C)[C@@H]1[C@H](O)C[C@@H]1[C@@]3(C)CC[C@H](O[C@@H]4O[C@H](CO)[C@@H](O)[C@H](O)[C@H]4O)C(C)(C)[C@@H]3CC[C@]12C` [Ginsenoside Rh2], which “inhibition of cell viability” value is on record?
**A.** Its value is 0.269 (inactive).

**Q.** How did the “inhibition of cell viability” value turn out when `C[C@]12CC[C@H](O)C[C@@H]1CC[C@@H]1[C@@H]2CC[C@]2(C)C(=O)CC[C@@H]12` [Epiandrosterone] was run?
**A.** Its value is -0.0121 (inactive).

**Q.** Which “inhibition of cell viability” value does the source give for `CC(C)=CCC[C@](C)(O)[C@H]1CC[C@]2(C)[C@@H]1[C@H](O)C[C@@H]1[C@@]3(C)CC[C@H](O)C(C)(C)[C@@H]3[C@@H](O[C@@H]3O[C@H](CO)[C@@H](O)[C@H](O)[C@H]3O)C[C@]12C` [Ginsenoside Rh1] here?
**A.** The value was 0.0296 (inactive).

**Q.** With `N#CCCN` [3-Aminopropionitrile fumarate] as the compound, how does the “inhibition of cell viability” value read?
**A.** Its value is -0.137 (inactive).

**Q.** How did the “inhibition of cell viability” value turn out when `COc1ccc2c(c1)[nH]c1c(C)nccc12` [Harmine hydrochloride] was run?
**A.** Its value is 0.813 (active).

**Q.** `NCCc1ccc(O)cc1` [Tyramine] was tested. Which “inhibition of cell viability” value did it give?
**A.** The value was 0.176 (inactive).

**Q.** For `CC(=O)OC12COC1CC(O)C1(C)C(=O)C(O)C3=C(C)C(O)CC(O)(C(OC(=O)c4ccccc4)C21)C3(C)C` (stereo not given) [10-Deacetylbaccatin III], which “inhibition of cell viability” value is on record?
**A.** Its value is 0.454 (inactive).

**Q.** `CN1[C@@H]2CC[C@H]1C[C@@H](OC(=O)[C@H](CO)c1ccccc1)C2` [L-Hyoscyamine] was tested. Which “inhibition of cell viability” value did it give?
**A.** Its value is 0.305 (inactive).

**Q.** `C[C@@H]1C(=O)O[C@H]2[C@H](O)[C@@]34O[C@@H]5OC(=O)[C@H](O)[C@@]56[C@H](C(C)(C)C)[C@H](O)C(OC3=O)[C@]64[C@@]12O` (stereo not given in full) [Ginkgolide C] was tested. Which “inhibition of cell viability” value did it give?
**A.** Its value is -0.00562 (inactive).

**Q.** Which “inhibition of cell viability” value does the source give for `CCC1=C[C@@H]2CN3CCc4c([nH]c5ccccc45)[C@@](C(=O)OC)(C2)[C@@H]13` [Catharanthine tartrate] here?
**A.** Its value is -0.101 (inactive).

**Q.** How did the “inhibition of cell viability” value turn out when `CC1=CC(=O)c2c(O)cccc2C1=O` [Plumbagin] was run?
**A.** Its value is 1 (active).

**Q.** For `CN(CC(=O)O)C(=N)NP(=O)(O)O` [Creatine phosphate disodium salt], which “inhibition of cell viability” value is on record?
**A.** The value was 0.256 (inactive).

**Q.** How did the “inhibition of cell viability” value turn out when `CNCC(O)c1ccc(O)cc1` (stereo not given) [Synephrine] was run?
**A.** The value was 0.204 (inactive).

**Q.** How did the “inhibition of cell viability” value turn out when `C[C@H]1CCC/C=C/[C@@H]2C[C@H](O)C[C@H]2[C@H](O)/C=C/C(=O)O1` [Brefeldin A] was run?
**A.** The value was 0.704 (active).

**Q.** For `COC(=O)C1=CCCN(C)C1` [Arecoline HBr], which “inhibition of cell viability” value is on record?
**A.** The value was 0.105 (inactive).

**Q.** For `CN(C)CCc1ccc(O)cc1` [Hordenine], which “inhibition of cell viability” value is on record?
**A.** Its value is 0.0129 (inactive).

**Q.** `c1cc2c(cc1[C@H]1OC[C@H]3[C@@H]1CO[C@@H]3c1ccc3c(c1)OCO3)OCO2` [Sesamin] was tested. Which “inhibition of cell viability” value did it give?
**A.** The value was -0.0637 (inactive).

**Q.** How did the “inhibition of cell viability” value turn out when `CCN1C[C@]2(OC(=O)c3ccccc3NC(C)=O)CC[C@H](OC)[C@@]34[C@@H]2C[C@@H]([C@@H]13)[C@@]1(O)C[C@H](OC)[C@H]2C[C@@H]4[C@]1(O)[C@H]2OC` [Lappaconitine] was run?
**A.** The value was -0.0777 (inactive).

**Q.** With `N#C[C@H](O[C@@H]1O[C@H](C(=O)O)[C@@H](O)[C@H](O)[C@H]1O)c1ccccc1` [Laetrile] as the compound, how does the “inhibition of cell viability” value read?
**A.** Its value is 0.0291 (inactive).

**Q.** How did the “inhibition of cell viability” value turn out when `CC(=O)O[C@H]1C[C@H](O[C@H]2[C@@H](O)C[C@H](O[C@H]3[C@@H](O)C[C@H](O[C@H]4CC[C@@]5(C)[C@H](CC[C@@H]6[C@@H]5C[C@@H](O)[C@]5(C)[C@@H](C7=CC(=O)OC7)CC[C@]65O)C4)O[C@@H]3C)O[C@@H]2C)O[C@H](C)[C@H]1O[C@@H]1O[C@H](CO)[C@@H](O)[C@H](O)[C@H]1O` [Lanatoside C] was run?
**A.** Its value is 0.994 (active).

**Q.** With `C[C@@H]1CC[C@@]2(OC1)O[C@H]1C[C@H]3[C@@H]4CC=C5C[C@@H](O[C@@H]6O[C@H](CO)[C@@H](O[C@@H]7O[C@@H](C)[C@H](O)[C@@H](O)[C@H]7O)[C@H](O)[C@H]6O[C@@H]6O[C@@H](C)[C@H](O)[C@@H](O)[C@H]6O)CC[C@]5(C)[C@H]4CC[C@]3(C)[C@H]1[C@@H]2C` [Dioscin] as the compound, how does the “inhibition of cell viability” value read?
**A.** The value was 0.976 (active).

**Q.** For `C1=C2CCCN[C@H]2[C@@H]2C[C@H]1[C@H]1CCCCN1C2` [Aloperine], which “inhibition of cell viability” value is on record?
**A.** The value was 0.311 (inactive).

**Q.** How did the “inhibition of cell viability” value turn out when `C#C[C@]1(O)CC[C@H]2[C@@H]3CCC4=CC(=O)CC[C@]4(C)[C@H]3CC[C@@]21C` [Ethisterone] was run?
**A.** The value was 0.178 (inactive).

**Q.** How did the “inhibition of cell viability” value turn out when `O=C1C=CC[C@@H]2[C@H]3CCC[N+]4([O-])CCC[C@@H](CN12)[C@@H]34` (stereo not given in full) [Oxysophocarpine] was run?
**A.** The value was -0.0366 (inactive).

**Q.** Which “inhibition of cell viability” value does the source give for `CC(C)=CCOc1c2occc2cc2ccc(=O)oc12` [Imperatorin] here?
**A.** Its value is 0.0251 (inactive).

**Q.** Which “inhibition of cell viability” value does the source give for `COc1ccc(Cc2nccc3cc(OC)c(OC)cc23)cc1OC` [Papaverine hydrochloride] here?
**A.** The value was 0.205 (inactive).
